Assay outcomes (PubChem)
12-LOX inh = ALOX12 (human) lipoxygenase inhibition; P18054; 1.1% of 580,000 active; Potency, µM (titrated, usually from 108 µM), for the others: top-dose activity change, negative = inhibition, hits mostly inhibitors; purified 12hLO, xylenol orange hydroperoxide absorbance
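Purified human 12hLO (150 nM final) in 25 mM Hepes, 0.01% Triton X-100, pH 7.0 was preincubated 15 min at room temperature with compound. Then 40 uM arachidonic acid was added, 30 min. Hydroperoxide was read by Fe-XO absorbance ratio 573/405 nm.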
RORg inh = ROR gamma (mouse) transcription inhibition; P51450; Drosophila S2 Gal4-RORgamma UAS-luciferase reporter, 20 h; Potency, µM (titrated, usually from 53.6 µM), without a hit: at the top dose activity change, negative = inhibition, most hits filed as inhibitors; 5.4% of 310,000 active; further: nearly all actives have a fitted effect of over 60% in size
Target sequence (P51450 whole entry, looked up, the tested form may be a part): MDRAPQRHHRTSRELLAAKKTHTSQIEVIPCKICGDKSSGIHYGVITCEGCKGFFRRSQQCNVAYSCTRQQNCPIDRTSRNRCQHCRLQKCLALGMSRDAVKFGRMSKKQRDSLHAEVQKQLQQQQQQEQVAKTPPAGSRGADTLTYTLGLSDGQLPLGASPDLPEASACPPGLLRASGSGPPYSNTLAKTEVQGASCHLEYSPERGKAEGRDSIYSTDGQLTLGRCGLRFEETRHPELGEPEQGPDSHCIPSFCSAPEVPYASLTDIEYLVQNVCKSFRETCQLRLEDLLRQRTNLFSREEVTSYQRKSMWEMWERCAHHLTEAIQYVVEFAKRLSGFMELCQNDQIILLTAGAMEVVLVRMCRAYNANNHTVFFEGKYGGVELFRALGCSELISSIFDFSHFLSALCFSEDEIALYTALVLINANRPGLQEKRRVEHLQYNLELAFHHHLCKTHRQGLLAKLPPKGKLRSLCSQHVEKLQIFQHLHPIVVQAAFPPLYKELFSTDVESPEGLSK
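ROR gamma transcriptional activity was tracked as Gal4-UAS luciferase output in stably transfected Drosophila Schneider cells, with compound added 1 hr before 700 uM copper sulfate induction and a 20 hr ambient-temperature incubation.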
ELG1 repair inh = ELG1-dependent DNA repair inhibition | HEK293T ELG1-luciferase reporter, luminescence, 16 h; DNA damage induced by 5-fluorouridine | 2.3% of 330,000 active | Potency, µM (highest dose often 46.1 µM), for inactives: at the highest dose activity change, negative = inhibition, usual class: inhibitors; further: nearly all actives have a fitted effect of over 55% in size
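Cells (2,000 per well) received 5-fluorouridine plus test compound or DMSO and were incubated 16 hr at 37 °C, 5% CO2. Luciferase activity was read by luminescence 30 min after ONE-Glo addition; signal suppression marked inhibition of damage-induced ELG1 function.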
DT40 TDP1 CPT = growth inhibition of DT40 Tdp1-/-;hTDP1 cells with camptothecin (screen for TDP1 inhibitors) | chicken DT40 Tdp1-/-;hTDP1 cells + 20 nM CPT, ATP luminescence, 48 h | Potency, µM (top dose mostly 46.2 µM), for the others: top-dose activity change, negative = growth inhibition, actives largely listed as inhibitors | 12% of 420,000 active; further: nearly all actives have a fitted effect of over 55% in size
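Chicken DT40 Tdp1-/- cells complemented with human TDP1, 400 cells/well, exposed to compounds plus 20 nM camptothecin for at least 48 h at 37 C; viability read as ATP content by CellTiter-Glo luminescence.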
TDP1 cell noCPT = qHTS for Inhibitors of human tyrosyl-DNA phosphodiesterase 1 (TDP1): qHTS in cells in absence of CPT. DT40 Tdp1-/- hTDP1 cells, no CPT, ATP luminescence, 48 h. Potency, µM (titrated, usually from 46.2 µM), without a hit: top-dose activity change, negative = growth inhibition, hits mostly inhibitors. 15% of 420,000 active. AID 686978, 2013; further: nearly all actives have a fitted effect of over 55% in size
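Compound effects on proliferation are scored in DT40 Tdp1-/-;hTDP1 cells in the absence of CPT. ATP levels (CellTiter-Glo luminescence) are recorded after a ≥48 hr, 37 °C incubation.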
VP16 counter = inhibits Gal4-VP16 luciferase reporter, ROR gamma counter-screen. Potency, µM (titrated, usually from 53.6 µM), without a hit: at the top dose activity, negative = inhibition, actives largely listed as inhibitors. Drosophila S2 Gal4-VP16 UAS-luciferase, luminescence, 20 h. 3.5% of 310,000 active;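 further: Gal4-VP16 expression switched on by copper sulfate through the metallothionein promoter; nearly all actives have a fitted effect of over 50% in size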
Active calls of the source: *; ? = inconclusive; . = not tested or not shown; [ ] = remark or other dose. The list is not random: actives were taken first. Their share in the collection is about 15%. The call rests on the fitted dose curve; in most records, active means well fitted curve in the direction sought with a large enough effect; inconclusive means small, poorly fitted or top-dose-only effect, or another doubt; inactive means no such curve, though single readings can be large; an effect the other way counts as inactive or inconclusive. On the % scale 0 is the no-effect control and ±100 the full control effect; potency means the concentration at half of the fitted maximal effect.

SMILES	12-LOX inh	RORg inh	ELG1 repair inh	DT40 TDP1 CPT	TDP1 cell noCPT	VP16 counter
O=C(COc1ccc([N+](=O)[O-])cc1)Nc1ccc2oc(-c3cccnc3)nc2c1	0.5%	.	.	.	.	.
O=C(O)Cn1ccc2cc(OCC3CCN(C(=O)C4CCCC4)CC3)cnc21	-5.0%[176 µM]	.	.	.	.	.
COc1ccccc1CCNC(=O)c1csc(NC(C)C)n1	25.0%	.	.	.	.	.
CC(C)COc1cccc(C(=O)N(C)CC(=O)Nc2cccc3ccccc23)c1	?	.	-23.9%	18.4µM*	18.4µM*	.
Cn1nc(C2CC2)cc1NC(=O)C1(C)CCN1C(=O)c1ccccc1CCc1ccccc1 (centres undefined)	1.7%	.	.	29.1µM*	16.4µM*	.
O=C(O)C(Sc1ccc(F)c(Cl)c1)c1ccccc1 (centres undefined)	-25.8%	.	.	.	.	.
O=C(c1ccc(CS(=O)c2cccc(Cl)c2)o1)N1CCN(c2ccccn2)CC1 (centres undefined)	0.5%	1.2%	?	?	9.2µM*	-2.1%
CN1CCN(C(=S)NC(=O)c2ccc(Cl)cc2)CC1	?	0.398µM*	-5.6%	?	?	1µM*
O=C(CSc1nc2ccccc2s1)Nc1ccc(F)c(F)c1	35.5µM*	.	.	.	.	.
CN1C[C@@H](NS(=O)(=O)c2ccccc2)C[C@H]1c1nc(-c2ccccn2)no1	27.3%[176 µM]	.	.	.	.	.
Cc1nc2c(c(=O)[nH]1)C(c1ccc(OCc3cccc(Cl)c3)cc1)CC(=O)N2 (centres undefined)	32.8%	.	.	.	.	.
COc1ccc(-c2noc(CN3CCC(C(=O)Nc4ccc(-c5ccno5)cc4)CC3)n2)cc1OC	5.7%	.	.	.	.	.
NC(=O)C1(c2nc(C3CCOC3)nn2CC2CCCCC2)CC1 (centres undefined)	21.1%	.	.	.	.	.
Cc1ccc(C)c(NC(=O)CSc2n[nH]c(-c3ccccn3)n2)c1	0.1%	6.31µM*	?	23.1µM*	18.4µM*	?
Cc1ccc(-c2nn(-c3ccccc3)cc2/C=N/O)cc1	-18.6%	-9.1%	-2.1%	20.6%	-12.9%	1.1%
CC(c1cccs1)N(C)C(=O)c1ccccc1F (centres undefined)	20.0%[176 µM]	.	.	.	.	.
O=C(C=Cc1ccc2c(c1)OCO2)C=Cc1ccc2c(c1)OCO2	?	.	.	?	23.1µM*	.
COc1cccc2cc(-c3nc(-c4ccc(C)cc4)c(C)s3)c(=O)oc12	-24.3%	.	.	-27.2%	-19.0%	.
O=C(CSc1n[nH]c(-c2ccncc2)n1)Nc1ccccc1C(F)(F)F	0.0%	0.4%	-3.5%	18.4µM*	10.3µM*	17.0%
COCCNc1nc(Oc2cccc3ccccc23)c2sccc2n1	1.2%	.	.	11.6µM*	16.4µM*	.
COc1ccc(/C=C/C(=O)CC(O)(c2ccccc2)C(F)(F)F)cc1 (centres undefined)	-11.6%	14.1µM*	-20.5%	?	?	?
CCCCc1c(C)nc2c(-c3ccc(Cl)cc3)c(C)[nH]n2c1=O	-20.8%	.	.	4.61µM*	1.64µM*	.
O=C(/C=C/c1ccccc1)c1ccc2c(c1)OCCCCO2	-3.8%	?	?	-29.4%	?	?
Cc1ccc(-c2c(C#N)c(N)nc3c2CCCCCC3)o1	?	17.9%	8.4%	5.2%	-18.1%	6.1%
Cc1ccc(C(=O)NCCc2ccccc2)cc1	.	4.47µM*	?	-2.2%	?	3.98µM*
